Data published in PubChem BioAssay (EPA / NIEHS).
“And” between values parts separate entries of the source, which are not always exact repeats. Equal values may be shown once. Where a structure was tested more than once in an assay, its records may differ in their call. The source made the active and inactive calls. Rule for the calls: active = hit-call score of the fitted dose curve at least 0.9, where 1 is the maximum; inactive = score below 0.9.

Legend:
[1] = read-out: Interferon-gamma inducible Protein 10 (IP10), CXCL10 (gene 3627); assay: BSK_hDFCGF_IP10: BioMAP Diversity Plus: hDFCGF Assay for Interferon-gamma inducible Protein 10 (IP10) Biomarker Activity (AID 2283053); details: primary human foreskin fibroblasts; actives raise or lower the signal
Method in brief: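 Primary foreskin fibroblasts, human; 24 h compound exposure; IP-10 by ELISA; bidirectional fit vs DMSO.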

[2] = read-out: Urokinase-type plasminogen activator receptor (uPAR), PLAUR (gene 5329); assay: BSK_CASM3C_uPAR: BioMAP Diversity Plus: CASM3C Assay for Urokinase-type plasminogen activator receptor (uPAR) Biomarker Activity (AID 2283054); details: primary human coronary artery smooth muscle cells; actives raise or lower the signal;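 note: cell-surface uPAR protein level quantified by ELISA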
[3] = read-out: Vascular cell adhesion molecule 1 (VCAM1), VCAM1 (gene 7412); assay: BSK_CASM3C_VCAM1: BioMAP Diversity Plus: CASM3C Assay for Vascular cell adhesion molecule 1 (VCAM1) Biomarker Activity (AID 2283055); details: primary human coronary artery smooth muscle cells; actives raise or lower the signal;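 note: VCAM-1 protein level quantified by ELISA on the cells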
[4] = read-out: Collagen III, COL3A1 (gene 1281); assay: BSK_hDFCGF_CollagenIII: BioMAP Diversity Plus: hDFCGF Assay for Collagen III Biomarker Activity (AID 2283056); details: primary human foreskin fibroblasts; actives raise or lower the signal
Method in brief: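 Human foreskin primary fibroblasts were exposed to test chemicals for 24 h, after which collagen III was quantified by ELISA. Activity was fitted bidirectionally against DMSO as negative control and baseline.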

[5] = read-out: Epidermal growth factor receptor (EGFR), EGFR (gene 1956); assay: BSK_hDFCGF_EGFR: BioMAP Diversity Plus: hDFCGF Assay for Epidermal growth factor receptor (EGFR) Biomarker Activity (AID 2283057); details: primary human foreskin fibroblasts; actives raise or lower the signal
Method in brief: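 hDFCGF system, primary human foreskin fibroblasts; compound 24 h; EGFR measured by ELISA; DMSO = negative control/baseline; bidirectional fitting.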

[6] = read-out: Interleukin-8 (IL8), CXCL8 (gene 3576); assay: BSK_hDFCGF_IL8: BioMAP Diversity Plus: hDFCGF Assay for Interleukin-8 (IL8) Biomarker Activity (AID 2283058); details: primary human foreskin fibroblasts; actives raise or lower the signal
Method in brief: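 hDFCGF human dermal fibroblasts; 24 h chemical exposure; IL-8 by ELISA; bidirectional curve fit vs DMSO baseline; gain or loss of signal scored.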

[7] = BSK_hDFCGF_Proliferation: Cell Proliferation Assessment in the BioMAP Diversity Plus: hDFCGF Assay (AID 2283059); details: primary human foreskin fibroblasts;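 note: curves fitted for both rise and fall of signal versus DMSO baseline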
Method in brief: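 This proliferation readout used SRB total-protein staining of human foreskin fibroblasts […], normalized to DMSO with bidirectional curve fitting.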

[8] = read-out: Monokine induced gamma interferon (MIG), CXCL9 (gene 4283); assay: BSK_hDFCGF_MIG: BioMAP Diversity Plus: hDFCGF Assay for Monokine induced gamma interferon (MIG) Biomarker Activity (AID 2283063); details: primary human foreskin fibroblasts; actives raise or lower the signal
Method in brief: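 ELISA read-out of MIG from primary human dermal fibroblasts 24 h post-dosing. Gain or loss of signal fitted bidirectionally, DMSO as baseline.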

[9] = read-out: Matrix Metallopeptidase 1 (MMP1), MMP1 (gene 4312); assay: BSK_hDFCGF_MMP1: BioMAP Diversity Plus: hDFCGF Assay for Matrix Metallopeptidase 1 (MMP1) Biomarker Activity (AID 2283064); details: primary human foreskin fibroblasts; actives raise or lower the signal
Method in brief: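 Primary human foreskin fibroblasts exposed to chemicals for 24 h; MMP1 measured by ELISA. Cytotoxicity tracked by SRB staining in parallel cultures; bidirectional fit relative to DMSO.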

[10] = read-out: Vascular cell adhesion molecule 1 (VCAM1), VCAM1 (gene 7412); assay: BSK_hDFCGF_VCAM1: BioMAP Diversity Plus: hDFCGF Assay for Vascular cell adhesion molecule 1 (VCAM1) Biomarker Activity (AID 2283065); details: primary human foreskin fibroblasts; actives raise or lower the signal;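 note: VCAM-1 protein level quantified by ELISA after 24 h chemical exposure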
Method in brief: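 Primary human foreskin fibroblasts (hDFCGF system) were dosed with chemical and VCAM-1 was measured by ELISA 24 h later. Bidirectional curve fitting used DMSO as negative control and activity baseline.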

[11] = read-out: Plasminogen activator inhibitor-1 (PAI1), SERPINE1 (gene 5054); assay: BSK_hDFCGF_PAI1: BioMAP Diversity Plus: hDFCGF Assay for Plasminogen activator inhibitor-1 (PAI1) Biomarker Activity (AID 2283066); details: primary human foreskin fibroblasts; actives raise or lower the signal
Method in brief: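 Primary dermal fibroblasts (human foreskin), hDFCGF system; compound 24 h; PAI-1 by ELISA; bidirectional fit vs DMSO control.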

[12] = read-out: Intercellular Adhesion Molecule 1 (ICAM1), ICAM1 (gene 3383); assay: BSK_KF3CT_ICAM1: BioMAP Diversity Plus: KF3CT Assay for Intercellular Adhesion Molecule 1 (ICAM1) Biomarker Activity (AID 2283067); details: primary human keratinocytes with fibroblasts; actives raise or lower the signal
Method in brief: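 Human keratinocyte plus foreskin fibroblast primary co-culture was exposed to chemical for 24 h. ICAM-1 was then quantified by ELISA, and the data were fit bidirectionally against DMSO as the negative control and baseline.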

[13] = read-out: Interferon-gamma inducible Protein 10 (IP10), CXCL10 (gene 3627); assay: BSK_KF3CT_IP10: BioMAP Diversity Plus: KF3CT Assay for Interferon-gamma inducible Protein 10 (IP10) Biomarker Activity (AID 2283068); details: primary human keratinocytes with fibroblasts; actives raise or lower the signal
Method in brief: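 Signal is secreted/surface IP-10 by ELISA in a human primary skin co-culture of keratinocytes and foreskin fibroblasts, taken 24 h post-dosing; DMSO served as negative control.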

[14] = BSK_KF3CT_SRB: Viability Assessment in the BioMAP Diversity Plus: KF3CT Assay (AID 2283069); details: primary human keratinocytes with fibroblasts;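 note: total protein by sulforhodamine B staining as a cytotoxicity measure; read 24 h after compound addition; fitted for both signal gain and loss against DMSO baseline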
Method in brief: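 Human keratinocyte and foreskin fibroblast co-culture exposed to chemical for 24 h. Total protein measured in parallel cultures by 0.1% sulforhodamine B staining after 10% TCA fixation, read at 560 nm; bidirectional fit relative to DMSO.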

[15] = read-out: Interleukin-1 alpha (IL1a), IL1A (gene 3552); assay: BSK_KF3CT_IL1a: BioMAP Diversity Plus: KF3CT Assay for Interleukin-1 alpha (IL1a) Biomarker Activity (AID 2283070); details: primary human keratinocytes with fibroblasts; actives raise or lower the signal
Method in brief: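 Primary human keratinocyte plus foreskin fibroblast co-culture, dosed and measured at 24 h in 96-well plates. IL-1a level quantified by ELISA; bidirectional fit relative to DMSO.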

[16] = read-out: Matrix Metallopeptidase 9 (MMP9), MMP9 (gene 4318); assay: BSK_KF3CT_MMP9: BioMAP Diversity Plus: KF3CT Assay for Matrix Metallopeptidase 9 (MMP9) Biomarker Activity (AID 2283074); details: primary human keratinocytes with fibroblasts; actives raise or lower the signal;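 note: MMP9 protein level quantified by ELISA in the co-culture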
Method in brief: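 Human keratinocyte and foreskin fibroblast co-culture exposed to chemicals for 24 h; MMP9 biomarker measured by ELISA, bidirectional fitting relative to DMSO; cytotoxicity tracked by SRB total protein staining in parallel cultures.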

[17] = read-out: urokinase plasminogen activator (uPA), PLAU (gene 5328); assay: BSK_KF3CT_uPA: BioMAP Diversity Plus: KF3CT Assay for urokinase plasminogen activator (uPA) Biomarker Activity (AID 2283075); details: primary human keratinocytes with fibroblasts; actives raise or lower the signal
Method in brief: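 Primary human keratinocyte/foreskin fibroblast co-culture exposed to chemical; uPA measured by ELISA at 24 h. Bidirectional fit versus DMSO, with parallel SRB total-protein staining for cytotoxicity.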

[18] = read-out: E-selectin (Homo sapiens) (UniProt P16581); assay: BSK_LPS_Eselectin: BioMAP Diversity Plus: LPS Assay for Eselectin Biomarker Activity (AID 2283077); details: primary human HUVEC with PBMC; actives raise or lower the signal
Method in brief: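 Human umbilical vein endothelial cells co-cultured with peripheral blood mononuclear cells under LPS stimulation; E-selectin measured by ELISA 24 h after chemical dosing. Activity fitted bidirectionally against DMSO as negative control and baseline.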

[19] = read-out: Interleukin-8 (IL8), CXCL8 (gene 3576); assay: BSK_LPS_IL8: BioMAP Diversity Plus: LPS Assay for Interleukin-8 (IL8) Biomarker Activity (AID 2283078); details: primary human HUVEC with PBMC; actives raise or lower the signal
Method in brief: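 Human umbilical vein endothelial cells co-cultured with PBMC were stimulated with LPS; IL-8 levels were measured by ELISA 24 h after chemical dosing. Activity was fitted bidirectionally against DMSO as negative control and baseline.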

[20] = BSK_LPS_SRB: Viability Assessment in the BioMAP Diversity Plus: LPS Assay (AID 2283079); details: primary human HUVEC with PBMC;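 note: total protein by sulforhodamine B absorbance as a cytotoxicity measure; measured one day after compound addition; fitted in both directions against DMSO so loss or gain of signal counts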
Method in brief: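 Human umbilical vein endothelial cells co-cultured with PBMC (LPS system) were dosed for 24 h. Total protein was stained with 0.1% sulforhodamine B after 10% TCA fixation, read at 560 nm, and fitted bidirectionally against DMSO baseline.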

Measured: AC50

E-selectin (Homo sapiens), sequence (P16581 whole entry, looked up): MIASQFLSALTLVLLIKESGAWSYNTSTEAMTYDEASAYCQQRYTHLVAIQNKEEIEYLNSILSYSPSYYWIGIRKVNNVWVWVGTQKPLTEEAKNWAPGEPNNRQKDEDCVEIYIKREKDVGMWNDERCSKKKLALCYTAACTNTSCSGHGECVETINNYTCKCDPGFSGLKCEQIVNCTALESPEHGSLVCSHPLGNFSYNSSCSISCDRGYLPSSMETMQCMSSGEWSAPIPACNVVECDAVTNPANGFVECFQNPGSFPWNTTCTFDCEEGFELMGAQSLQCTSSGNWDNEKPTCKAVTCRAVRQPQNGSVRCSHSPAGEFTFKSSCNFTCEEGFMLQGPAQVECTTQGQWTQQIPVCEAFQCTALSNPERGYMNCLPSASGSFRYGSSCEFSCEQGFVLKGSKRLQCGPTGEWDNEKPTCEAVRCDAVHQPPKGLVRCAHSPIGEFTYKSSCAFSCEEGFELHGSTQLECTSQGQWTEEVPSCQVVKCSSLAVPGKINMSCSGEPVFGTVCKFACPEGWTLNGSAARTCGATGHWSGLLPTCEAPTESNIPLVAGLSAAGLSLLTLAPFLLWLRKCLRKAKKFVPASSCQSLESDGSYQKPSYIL

[Cd+2].[Cl-].[Cl-]
inactive: [5] | [19] | [20]
active: [1] 15.9 µM and 13.5 µM | [2] 9.94 µM and 6.24 µM | [3] 4.05 µM and 3.51 µM | [4] 3.57 µM and 4.55 µM | [5] 0.156 µM | [6] 24.2 µM and 23 µM | [7] 919 nM and 655 nM | [8] 9.86 µM and 5.69 µM | [9] 3.97 µM and 4.18 µM | [10] 1.9 µM and 2.23 µM | [11] 601 nM and 305 nM | [12] 29.2 µM and 27.5 µM | [13] 35.2 µM and 33.4 µM | [14] 32.4 µM and 32.1 µM | [15] 33.8 µM and 30.1 µM | [16] 16.2 µM and 20.5 µM | [17] 32.6 µM and 35.8 µM | [18] 32.8 µM and 35.4 µM | [19] 28.9 µM
